The supplement of paper PMC10849652
Of roughly 7,900 targets only a part is listed; those with a hit were picked by preference. About 0.6% of all pairs of compound and target were hits. Values without a mark were called inactive.

Experiments:
Assay in all cases: log2 fold change, soluble protein after heating vs DMSO (PISA); higher = thermal stabilisation; K562 cells, 10 uM, 30 min; active = over 0.2 and 3.5 SD of the protein, either way, in both replicates (recomputed)
erlotinib = compound: C#Cc1cccc(Nc2ncnc3cc(OCCOC)c(OCCOC)cc23)c1 [erlotinib]
How it was run: (§1)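 Aliquots of K562 cells (2×10^6 cells/mL) treated with 10 μM compound for 30 min were heated for 3 min over 48°C-58°C. After pooling and extraction in PBS with 0.5% NP-40 at 4°C, soluble protein from a 21,000xg, 90 min spin was quantified by TMTpro 16plex LC-MS/MS with channel sums equalised. Thermal stability is expressed against control samples, from duplicates, as a log2 fold change.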

[1] = compound: C/C(=N\NC(=O)C1=CC(=CC=C1)S(=O)(=O)N2CCOCC2)/C3=C(C=CC(=C3)Cl)O
How it was run: as §1

[2] = compound: C1=CC(=C(C=C1Cl)C2=NC3=NC=CN=C3C(=N2)NC4=CC=NC=C4)F
How it was run: as §1

[3] = compound: C1=CC(=CC=C1C2=NC3=C(N2)C=C(C=C3)C(=O)N)OC4=CC=C(C=C4)Cl
How it was run: as §1

[4] = compound: C1=CC2=C(C=CC(=C2)/C=C\3/C(=O)NC(=NCC4=CC=CS4)S3)N=C1
How it was run: as §1

[5] = compound: C1=CC2=NC=CN=C2C=C1/C=C/3\C(=O)NC(=O)S3
How it was run: as §1

[6] = compound: C1=CC=C(C=C1)C2=NC(=C(N2)C3=CC=NC=C3)C4=CC(=C(C=C4)Cl)O
How it was run: as §1

[7] = compound: C1=CC=C2C(=C1)C3=NNC4=CC=CC(=C43)C2=O
How it was run: as §1

[8] = compound: C1CCN(C1)C(=O)NC2=CC=CC(=C2)NC3=NC=C(C(=N3)NCCC4=CN=CN4)Br
How it was run: as §1

[9] = compound: C1CN(CCC1(CC2=CC=C(C=C2)Cl)N)C3=NC=NC4=C3C=CN4
How it was run: as §1

IRAK-1-4 Inhibitor I = compound: C1COCCN1CCN2C3=CC=CC=C3N=C2NC(=O)C4=CC(=CC=C4)[N+](=O)[O-] [IRAK-1-4 Inhibitor I]
How it was run: as §1

ibrutinib = compound: C=CC(=O)N1CCC[C@@H](n2nc(-c3ccc(Oc4ccccc4)cc3)c3c(N)ncnc32)C1 [ibrutinib]
How it was run: as §1

[10] = compound: CC(=O)c1cnc2ccc(-c3cc(Cl)c(O)c(Cl)c3)nc2c1N[C@H]1CC[C@H](CN(C)C)CC1
How it was run: as §1

ralimetinib = compound: CC(C)(C)Cn1c(N)nc2ccc(-c3[nH]c(C(C)(C)C)nc3-c3ccc(F)cc3)nc21 [ralimetinib]
How it was run: as §1

[11] = compound: CC(C)(O)CC(=O)NCCn1ccc2ncnc(Nc3ccc(Oc4cccc(C(F)(F)F)c4)c(Cl)c3)c21
How it was run: as §1

[12] = compound: CC(C)C1=C2N=C(C=C(N2N=C1)NCC3=CC=CC=C3)NCCCCCCN
How it was run: as §1

[13] = compound: CC(C)C[C@@H](C=O)NC(=O)[C@H](CC(C)C)NC(=O)[C@H](CC(C)C)NC(=O)OCc1ccccc1
How it was run: as §1

pinometostat = compound: CC(C)N(C[C@H]1O[C@@H](n2cnc3c(N)ncnc32)[C@H](O)[C@@H]1O)[C@H]1C[C@@H](CCc2nc3cc(C(C)(C)C)ccc3[nH]2)C1 [pinometostat]
How it was run: as §1

[14] = compound: CC1=C(C(CC(=O)N1)C2=CC=C(C=C2)C(F)(F)F)C(=O)NC3=C(C=C4C(=C3)C=NN4)F
How it was run: as §1

[15] = compound: CC1=C(C2=C(C=C1)C(=O)C3=CC=CC=C3N2CCCN)C
How it was run: as §1

UniProt Q6PCB7, sequence (Q6PCB7 whole entry, looked up): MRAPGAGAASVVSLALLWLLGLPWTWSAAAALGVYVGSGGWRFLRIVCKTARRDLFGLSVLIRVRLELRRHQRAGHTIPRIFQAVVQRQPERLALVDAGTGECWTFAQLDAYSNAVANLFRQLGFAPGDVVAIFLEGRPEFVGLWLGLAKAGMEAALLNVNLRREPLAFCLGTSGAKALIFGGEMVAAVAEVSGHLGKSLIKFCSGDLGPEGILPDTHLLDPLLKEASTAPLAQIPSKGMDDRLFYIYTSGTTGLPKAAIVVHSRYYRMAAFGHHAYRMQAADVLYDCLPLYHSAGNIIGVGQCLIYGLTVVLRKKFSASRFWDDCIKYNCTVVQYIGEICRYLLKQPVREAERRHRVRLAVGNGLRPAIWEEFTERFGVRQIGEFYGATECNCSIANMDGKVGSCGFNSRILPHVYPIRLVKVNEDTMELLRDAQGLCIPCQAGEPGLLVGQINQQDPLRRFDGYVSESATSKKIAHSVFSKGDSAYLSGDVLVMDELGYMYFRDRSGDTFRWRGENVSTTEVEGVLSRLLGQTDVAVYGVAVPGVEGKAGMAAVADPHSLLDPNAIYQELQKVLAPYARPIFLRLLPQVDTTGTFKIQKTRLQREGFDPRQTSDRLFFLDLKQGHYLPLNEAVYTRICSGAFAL
UniProt Q9UP52, sequence (Q9UP52 whole entry, looked up): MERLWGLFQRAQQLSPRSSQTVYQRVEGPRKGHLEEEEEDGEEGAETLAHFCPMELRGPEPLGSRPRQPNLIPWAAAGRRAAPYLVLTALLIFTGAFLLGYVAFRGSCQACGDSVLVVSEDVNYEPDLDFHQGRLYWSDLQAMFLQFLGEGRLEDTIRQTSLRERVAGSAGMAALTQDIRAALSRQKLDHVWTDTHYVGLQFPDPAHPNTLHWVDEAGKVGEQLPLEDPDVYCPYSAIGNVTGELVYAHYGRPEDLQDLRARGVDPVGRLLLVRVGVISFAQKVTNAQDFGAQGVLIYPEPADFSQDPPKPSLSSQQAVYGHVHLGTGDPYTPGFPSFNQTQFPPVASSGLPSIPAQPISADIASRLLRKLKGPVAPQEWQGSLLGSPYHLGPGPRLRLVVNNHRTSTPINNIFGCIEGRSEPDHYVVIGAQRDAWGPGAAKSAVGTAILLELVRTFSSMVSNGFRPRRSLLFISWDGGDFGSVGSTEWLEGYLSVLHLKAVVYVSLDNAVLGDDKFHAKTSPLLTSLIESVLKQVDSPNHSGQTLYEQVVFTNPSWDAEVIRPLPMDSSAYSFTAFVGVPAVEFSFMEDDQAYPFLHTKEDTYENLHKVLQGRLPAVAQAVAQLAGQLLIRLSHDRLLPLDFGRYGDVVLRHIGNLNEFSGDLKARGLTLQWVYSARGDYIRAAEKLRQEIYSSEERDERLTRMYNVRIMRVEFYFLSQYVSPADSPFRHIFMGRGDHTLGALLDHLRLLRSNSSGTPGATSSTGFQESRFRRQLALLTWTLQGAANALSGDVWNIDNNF
UniProt Q96Q15, sequence (Q96Q15 whole entry, looked up): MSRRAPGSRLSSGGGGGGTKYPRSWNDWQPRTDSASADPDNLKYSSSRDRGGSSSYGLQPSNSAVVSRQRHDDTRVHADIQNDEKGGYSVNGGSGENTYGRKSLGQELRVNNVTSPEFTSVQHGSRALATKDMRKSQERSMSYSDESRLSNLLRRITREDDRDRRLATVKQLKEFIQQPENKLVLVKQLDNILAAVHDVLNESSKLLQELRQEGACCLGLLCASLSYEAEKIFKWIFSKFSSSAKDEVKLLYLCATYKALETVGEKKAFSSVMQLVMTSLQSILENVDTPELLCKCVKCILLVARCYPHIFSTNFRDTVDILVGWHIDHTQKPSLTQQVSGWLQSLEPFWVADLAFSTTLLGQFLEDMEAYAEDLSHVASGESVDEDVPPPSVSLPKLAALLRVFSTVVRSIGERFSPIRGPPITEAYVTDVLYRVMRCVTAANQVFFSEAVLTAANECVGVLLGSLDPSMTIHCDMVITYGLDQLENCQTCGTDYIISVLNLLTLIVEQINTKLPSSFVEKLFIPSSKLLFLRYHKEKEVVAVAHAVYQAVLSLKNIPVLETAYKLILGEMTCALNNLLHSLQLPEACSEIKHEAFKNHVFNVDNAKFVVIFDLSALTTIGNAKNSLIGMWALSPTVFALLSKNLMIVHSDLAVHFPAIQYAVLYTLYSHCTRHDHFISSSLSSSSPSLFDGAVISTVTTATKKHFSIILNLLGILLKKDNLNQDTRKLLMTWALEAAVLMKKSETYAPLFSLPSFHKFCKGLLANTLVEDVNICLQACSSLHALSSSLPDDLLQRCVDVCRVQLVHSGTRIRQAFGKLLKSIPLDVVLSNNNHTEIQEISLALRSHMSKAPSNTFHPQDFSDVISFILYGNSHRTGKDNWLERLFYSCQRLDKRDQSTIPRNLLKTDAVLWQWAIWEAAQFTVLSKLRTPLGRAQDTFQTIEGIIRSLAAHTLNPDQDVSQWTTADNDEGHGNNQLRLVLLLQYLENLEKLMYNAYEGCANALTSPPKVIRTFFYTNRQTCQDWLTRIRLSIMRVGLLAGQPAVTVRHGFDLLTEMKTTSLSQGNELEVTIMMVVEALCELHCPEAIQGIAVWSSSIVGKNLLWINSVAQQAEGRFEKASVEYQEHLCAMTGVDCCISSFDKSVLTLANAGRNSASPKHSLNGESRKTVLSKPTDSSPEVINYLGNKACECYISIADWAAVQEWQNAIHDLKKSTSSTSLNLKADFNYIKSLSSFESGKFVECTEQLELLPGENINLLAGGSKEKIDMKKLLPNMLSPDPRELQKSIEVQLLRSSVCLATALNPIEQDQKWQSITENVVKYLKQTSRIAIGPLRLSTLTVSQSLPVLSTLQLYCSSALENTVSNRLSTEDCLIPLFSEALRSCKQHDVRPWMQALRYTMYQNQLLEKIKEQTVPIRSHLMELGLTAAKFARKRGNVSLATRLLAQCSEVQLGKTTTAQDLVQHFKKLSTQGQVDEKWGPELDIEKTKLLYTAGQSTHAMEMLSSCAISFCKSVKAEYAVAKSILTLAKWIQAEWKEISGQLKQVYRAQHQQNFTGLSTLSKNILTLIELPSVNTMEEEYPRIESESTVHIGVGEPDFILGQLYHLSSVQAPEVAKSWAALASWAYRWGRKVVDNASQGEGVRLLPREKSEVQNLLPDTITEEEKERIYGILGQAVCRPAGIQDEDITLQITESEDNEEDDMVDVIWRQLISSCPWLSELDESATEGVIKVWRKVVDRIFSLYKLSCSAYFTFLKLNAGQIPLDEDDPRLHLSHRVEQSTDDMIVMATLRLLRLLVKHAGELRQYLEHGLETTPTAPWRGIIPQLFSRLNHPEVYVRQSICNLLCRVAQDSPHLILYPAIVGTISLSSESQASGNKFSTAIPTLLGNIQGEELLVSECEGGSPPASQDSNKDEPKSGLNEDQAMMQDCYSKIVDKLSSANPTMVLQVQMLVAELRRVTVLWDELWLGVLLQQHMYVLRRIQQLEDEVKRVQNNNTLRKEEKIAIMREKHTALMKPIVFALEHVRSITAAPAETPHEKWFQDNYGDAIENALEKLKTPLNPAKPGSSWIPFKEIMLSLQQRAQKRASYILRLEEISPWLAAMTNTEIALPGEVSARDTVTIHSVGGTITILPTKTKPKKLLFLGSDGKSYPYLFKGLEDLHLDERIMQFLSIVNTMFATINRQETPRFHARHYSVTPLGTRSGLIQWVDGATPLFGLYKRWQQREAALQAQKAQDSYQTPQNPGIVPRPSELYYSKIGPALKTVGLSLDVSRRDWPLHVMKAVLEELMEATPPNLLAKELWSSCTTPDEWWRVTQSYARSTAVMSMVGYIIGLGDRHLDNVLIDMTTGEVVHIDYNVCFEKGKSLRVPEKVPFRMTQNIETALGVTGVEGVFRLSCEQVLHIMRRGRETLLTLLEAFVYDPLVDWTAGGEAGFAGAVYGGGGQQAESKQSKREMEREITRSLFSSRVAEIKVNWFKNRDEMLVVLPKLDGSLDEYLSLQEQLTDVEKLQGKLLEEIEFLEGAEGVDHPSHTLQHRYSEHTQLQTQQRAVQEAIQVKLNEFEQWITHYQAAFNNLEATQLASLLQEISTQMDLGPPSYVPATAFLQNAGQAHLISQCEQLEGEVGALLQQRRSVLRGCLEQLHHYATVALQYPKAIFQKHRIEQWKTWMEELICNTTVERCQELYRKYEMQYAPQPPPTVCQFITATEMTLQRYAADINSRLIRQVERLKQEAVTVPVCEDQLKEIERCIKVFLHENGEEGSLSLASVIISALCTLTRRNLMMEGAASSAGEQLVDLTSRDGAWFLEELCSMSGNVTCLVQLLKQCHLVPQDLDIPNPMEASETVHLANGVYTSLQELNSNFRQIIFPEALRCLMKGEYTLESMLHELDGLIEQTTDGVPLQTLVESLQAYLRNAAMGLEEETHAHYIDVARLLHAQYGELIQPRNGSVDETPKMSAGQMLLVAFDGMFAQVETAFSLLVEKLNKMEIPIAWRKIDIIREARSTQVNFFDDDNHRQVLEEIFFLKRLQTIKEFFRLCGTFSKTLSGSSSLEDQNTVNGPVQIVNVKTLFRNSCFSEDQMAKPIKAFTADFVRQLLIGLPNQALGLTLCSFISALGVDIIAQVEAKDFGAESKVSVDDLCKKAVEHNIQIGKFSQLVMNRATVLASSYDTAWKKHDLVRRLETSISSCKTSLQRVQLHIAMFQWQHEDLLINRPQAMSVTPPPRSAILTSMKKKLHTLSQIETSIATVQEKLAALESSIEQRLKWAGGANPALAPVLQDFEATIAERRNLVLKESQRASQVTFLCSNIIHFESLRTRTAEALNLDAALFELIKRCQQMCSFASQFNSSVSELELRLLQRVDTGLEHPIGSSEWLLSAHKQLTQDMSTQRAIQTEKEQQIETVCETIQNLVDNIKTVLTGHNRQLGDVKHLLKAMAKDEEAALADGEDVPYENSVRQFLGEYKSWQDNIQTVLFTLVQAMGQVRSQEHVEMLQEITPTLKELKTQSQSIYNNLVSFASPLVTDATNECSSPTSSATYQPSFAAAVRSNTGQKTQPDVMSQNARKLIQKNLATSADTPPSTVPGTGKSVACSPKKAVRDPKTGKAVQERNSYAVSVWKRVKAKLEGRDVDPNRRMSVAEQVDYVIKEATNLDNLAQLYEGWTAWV

Target | log2 fold change (erlotinib) | log2 fold change [1] | log2 fold change [2] | log2 fold change [3] | log2 fold change [4] | log2 fold change [5] | log2 fold change [6] | log2 fold change [7] | log2 fold change [8] | log2 fold change [9] | log2 fold change (IRAK-1-4 Inhibitor I) | log2 fold change (ibrutinib) | log2 fold change [10] | log2 fold change (ralimetinib) | log2 fold change [11] | log2 fold change [12] | log2 fold change [13] | log2 fold change (pinometostat) | log2 fold change [14] | log2 fold change [15]
SRSF7 (UniProt Q16629) | 0.083 | -0.043 | -0.292 | 0.063 | -0.154 | -0.032 | -0.135 | -0.037 | 0.084 | -0.063 | -0.112 | 0.128 | -0.288 | 0.098 | 0.24 | 0.032 | 0.084 | 0.128 | 0.053 | -0.266
SMG1 (UniProt Q96Q15) | 0.012 | 0.101 | 0.066 | -0.012 | -0.029 | 0 | -0.088 | 0.049 | -0.054 | 0.066 | -0.088 | 0.021 | -0.002 | 0.012 | 0.002 | 0.007 | -0.014 | -0.06 | 0.045 | 0.054
SUCLG1 (UniProt P53597) | 0.033 | 0.027 | 0.052 | -0.004 | 0.012 | -0.017 | 0.061 | -0.017 | 0.021 | 0.034 | 0.048 | 0.01 | -0.018 | -0.039 | -0.07 | -0.058 | -0.01 | -0.04 | -0.017 | 0.053
SRPRB (UniProt Q9Y5M8) | -0.015 | 0.106 | 0.122 | -0.018 | 0.045 | -0.036 | 0.089 | 0.024 | -0.006 | 0.017 | -0.021 | 0.004 | -0.014 | 0.034 | -0.055 | -0.036 | -0.051 | -0.026 | -0.109 | 0.292 (active)
SMAD9 (UniProt O15198) | -0.001 | 0.086 | 0.101 | -0.055 | 0 | -0.012 | -0.111 | -0.098 | 0.113 | -0.076 | -0.033 | 0.007 | -0.092 | -0.087 | -0.022 | 0.005 | 0.06 | 0.024 | 0.039 | 0.017
SRP72 (UniProt O76094) | 0.044 | 0.105 | -0.072 | -0.054 | 0.066 | 0.001 | 0.005 | -0.052 | -0.005 | -0.194 | -0.119 | -0.03 | -0.025 | 0.104 | -0.121 | -0.275 | 0.062 | 0.205 | -0.026 | -0.547 (active)
SMCHD1 (UniProt A6NHR9) | 0.006 | 0.171 | -0.272 | 0.043 | 0.325 | 0.046 | -0.007 | -0.422 | -0.153 | -0.564 (active) | -0.268 | -0.007 | -0.344 | 0.108 | 0.068 | -0.067 | 0.038 | 0.092 | -0.08 | 0.406
SMC5 (UniProt Q8IY18) | -0.041 | 0.091 | -0.091 | 0.04 | 0.014 | 0.005 | -0.017 | -0.141 | 0.042 | 0.116 | 0.041 | 0.062 | -0.045 | 0.046 | 0.029 | 0.161 | 0.036 | 0.008 | -0.031 | -0.332 (active)
SLC27A1 (UniProt Q6PCB7) | -0.003 | -0.053 | 0.055 | -0.008 | 0.061 | 0 | 0.016 | 0.012 | -0.411 (active) | -0.064 | 0.052 | 0.064 | -0.05 | 0.001 | 0.117 | -0.035 | -0.04 | -0.034 | 0.195 | 0.04
STK4 (UniProt Q13043) | -0.017 | 0 | -0.02 | 0.003 | 0.04 | -0.02 | -0.009 | -0.208 (active) | -0.025 | 0.025 | -0.012 | -0.078 | -0.233 (active) | 0.002 | -0.018 | -0.019 | 0.015 | 0.008 | 0.023 | 0.019
SMARCAD1 isoform 2 (UniProt Q9H4L7) | 0.089 | 0.052 | 0.071 | 0.007 | 0.05 | -0.026 | 0.025 | 0.022 | -0.02 | -0.052 | -0.031 | -0.016 | 0.014 | -0.009 | -0.201 | -0.2 | 0.029 | -0.003 | -0.007 | 0.144
SUPT5H (UniProt O00267) | 0.05 | 0.084 | 0.065 | 0.011 | 0.017 | 0.021 | 0.02 | 0.006 | -0.017 | 0.011 | -0.009 | -0.068 | 0.066 | -0.009 | -0.065 | -0.046 | 0.013 | -0.017 | -0.035 | -0.08
SLC38A7 (UniProt Q9NVC3) | 0.009 | -0.003 | 0.071 | 0.058 | 0.024 | 0.088 | 0.441 (active) | 0.006 | 0.011 | 0.097 | 0.035 | 0.073 | 0.092 | 0.205 | -0.085 | -0.751 (active) | -0.024 | 0.033 | -0.009 | 0.007
SNRNP40 (UniProt Q96DI7) | -0.048 | -0.012 | -0.111 | 0.037 | -0.007 | 0.049 | -0.024 | -0.005 | 0 | 0.008 | -0.016 | 0.045 | 0.068 | -0.026 | 0.086 | 0.177 | 0.038 | -0.019 | -0.1 | 1.03 (active)
TBC1D23 (UniProt Q9NUY8) | 0.043 | 0.012 | 0.047 | 0.067 | 0.071 | 0.021 | -0.032 | -0.054 | -0.036 | -0.025 | 0.062 | -0.02 | -0.067 | 0.002 | -0.098 | -0.45 (active) | 0.071 | -0.046 | 0.055 | 0.01
TFR2 (UniProt Q9UP52) | 0.009 | -0.019 | -0.012 | -0.015 | 0.018 | 0.016 | -0.039 | -0.023 | 0.03 | 0.018 | 0.018 | 0.008 | -0.011 | -0.018 | 0.037 | -0.146 | 0.02 | 0.02 | 0.02 | -0.128
